High-throughput results deposited in PubChem BioAssay by several laboratories.
An excerpt weighted towards active compounds, which were near 1.3% of everything screened.
beta cell repl = inducers of MIN6 beta-cell proliferation, primary screen, ATP luminescence, uHTS | MIN6 cells proliferation, ATPlite luminescence, 48 h; cells starved in 0.2% serum; 100% = growth in 10% serum | proliferation, % at 10 µM | 330,000 tested, 0.29% active | AID 2380, 2010;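 active = compounds whose signal lies at least 3.5 SD above the mean of all wells on their plate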;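 also: 0% = DMSO-treated cells in low-serum medium and 100% = 10% serum control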
DNA FID counter = compounds displacing fluorescent DNA intercalator, primary screen, artefact control for HCV NS3 helicase inhibitor project, biochemical, FID fluorescence | DNA fluorescent intercalator displacement | inhibition, % at 7.9 µM | 290,000 tested, 0.17% active; in the data active = inhibition above about 37%;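 also: 0% = vehicle and 100% = reference compound; higher means more ethidium bromide displaced from hairpin DNA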
PREPL inh = PREPL enzyme inhibitors, primary screen, biochemical, fluorescence polarization | Prolyl endopeptidase-like (Homo sapiens), Q4J6C6 | recombinant PREPL, fluorescence polarization activity-based probe | inhibition, % at 5.96 µM | 320,000 tested, 0.68% active | AID 2751, 2010;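 also: 0% = enzyme with DMSO and 100% = wells lacking enzyme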
UBC13 polyUb = UBC13 polyubiquitin chain formation inhibitors, primary screen, biochemical, TR-FRET, uHTS; Ubiquitin-conjugating enzyme E2 N (Homo sapiens), P61088; AID 485273, 2010; inhibition, % at 20 µM; 330,000 tested, 0.47% active; in the data active = inhibition above about 45%, passing the limit was not always enough
Target sequence (P61088 whole entry, looked up): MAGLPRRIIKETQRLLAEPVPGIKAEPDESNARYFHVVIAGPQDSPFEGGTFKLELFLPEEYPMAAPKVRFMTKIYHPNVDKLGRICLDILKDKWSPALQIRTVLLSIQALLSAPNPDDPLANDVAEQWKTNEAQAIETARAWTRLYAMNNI
RAD52 inh = RAD52 DNA annealing inhibitors, primary screen, biochemical, FRET, single point, set 2 | DNA repair protein RAD52 homolog (Homo sapiens), P43351 | recombinant RAD52 DNA annealing, FRET fluorescence | inhibition, % at 18.7 µM | 360,000 tested, 0.46% active | AID 651710, 2012;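 active = every replicate showing at least 50% inhibition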
RAD54 inh = inhibitors of human RAD54 branch migration, primary screen, biochemical, fluorescence, single point; inhibition, % at 10.4 µM; 360,000 tested, 0.14% active; RAD54 Holliday junction branch migration, FAM/BHQ fluorescence; DNA repair and recombination protein RAD54-like (Homo sapiens), Q92698;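 active = mean normalized replicate activity at least 40 and at least half of replicates scoring 40 or more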;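 also: 0% = median of neutral control wells and 100% = median of positive control wells; inhibitors cause a drop in the FAM fluorescence signal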
PREPL inh cf = human PREPL enzyme inhibitors, confirmation, biochemical, fluorescence polarization | shares compounds with PREPL inh | recombinant PREPL, fluorescence polarization activity probe | inhibition, % at 5.96 µM | 2,000 tested, 67% active | AID 2803, 2010;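 also: 0% = protein with DMSO and 100% = wells lacking protein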
An asterisk follows results filed as active; i = inactive; ? = inconclusive; · = no result shown. Rule as the data show it, unless noted: active = inhibition above about 43%; inactive = the rest.

SMILES	beta cell repl	DNA FID counter	PREPL inh	UBC13 polyUb	RAD52 inh	RAD54 inh	PREPL inh cf
C#CCOCCOCCOCCNc1nc(N2CCN(C(=O)CCCCCCCCCCNC(=O)[C@H](CCCCN)n3cc(CCO)nn3)CC2)nc(N2CCN(C(=O)CCCCCCCCCCNC(=O)[C@H](CCCN=C(N)N)n3cc(C[C@@H](C)CC)nn3)CC2)n1	-8	·	56*	125*	·	6	57*
C[C@H](CO)N1C[C@H](C)[C@@H](CN(C)C(=O)C2CCOCC2)Oc2ncc(C#CC3(O)CCCC3)cc2C1=O	·	·	·	·	10	1	·
O=C(O)c1cc(O)c2c(c1)[C@@H]([C@H]1c3cc(C(=O)O)cc(O)c3C(=O)c3c(O[C@@H]4O[C@H](CO)[C@@H](O)[C@H](O)[C@H]4O)cccc31)c1cccc(O[C@@H]3O[C@H](CO)[C@@H](O)[C@H](O)[C@H]3O)c1C2=O	-2	·	96*	?	·	·	42
C/C(=N\NC(=O)C1CCCN(S(=O)(=O)c2ccccc2)C1)c1ccncc1 (stereo not given)	3	-9	43*	-6	·	·	3
C[C@@H]1CN([C@H](C)CO)C(=O)c2cc(NC(=O)c3ccncc3)ccc2O[C@H]1CN(C)Cc1ccccc1	·	·	·	·	6	7	·
CO[C@H]1CN(C)C(=O)c2cc(C#N)ccc2OCC[C@@H]2CC[C@@H](OC)[C@H](CN(C)C(=O)[C@H]1C)O2	·	·	·	·	-7	-3	·
Cc1c(C(=O)N2CCN(Cc3ccc4c(c3)OCO4)CC2)sc2ncnc(N3CCN(c4ccccc4)CC3)c12	-7	-32	45*	42	-10	-6	48*
COc1ccc(NC(=O)N(C)C[C@@H]2Oc3ncc(-c4ccc(C#N)cc4)cc3C(=O)N([C@H](C)CO)C[C@H]2C)cc1	·	·	·	·	1	-6	·
CCN(C(=O)CCN1C(=O)S/C(=C\c2ccccc2)C1=O)C1CCS(=O)(=O)C1 (stereo not given)	-3	-40	45*	0	-30	0	37
Cc1cc(N/N=C/c2cccc(Cl)c2)nc(NCc2ccccc2)n1	-6	1	6	18	·	8	·
CN(C)CC/C=C1\c2ccccc2Sc2ccc(Cl)cc21	-8	18	-36	12	46	9	·
Cc1ccc(C(=O)N2CCN(c3ccc(NC(=O)COc4ccccc4C)cc3)CC2)cc1	-5	-37	52*	-3	-15	1	51*
CCCC#Cc1ccc([C@@H]2[C@H]3CN(C(=O)Nc4ccccc4F)CC(=O)N3[C@H]2CO)cc1	·	·	·	·	-21	·	·
COc1nc(Nc2cccc(F)c2)nc(OC)n1	0	-6	-11	-5	-5	0	·
CC(C)NC(=O)c1sc(=S)n2c1[nH]c(=O)c1ccc(C(=O)NCCc3ccc(Cl)cc3)cc12	-5	-14	70*	0	-27	7	80*
O=C(NCC1CC1)[C@@H]1[C@@H](CO)[C@@H]2Cn3c(ccc(-c4cccnc4)c3=O)[C@H]1N2Cc1nccs1	·	·	·	·	-2	3	·
CCc1ccc(Nc2n[n+](-c3ccccc3)c(-c3ccc(N(CC)CC)cc3)s2)cc1	-8	-4	64*	-52	i	-21	68*
CN(C)CC#Cc1ccc([C@@H]2[C@H](CO)N3CCCCN(CC4CCOCC4)C[C@@H]23)cc1	·	·	·	·	35	-10	·
N#Cc1ccc(CSc2nnc(-c3cccnc3)n2-c2ccccc2)cc1	-3	-19	46*	-4	·	·	41
COc1ccc2noc3c2c1C(=O)c1ccccc1-3	-6	·	50*	-245	i	-116	35
Cc1ccc(OCC(=O)NNC(=S)NC(=O)C2CCCCC2)c(C)c1	-6	-26	0	-4	·	8	·
